Results as given in PubChem BioAssay (NCI).
The panel holds about 83,000 compounds, 20% with a hit somewhere; the sample as a whole holds those more often.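 Values shown are percent growth following 48 h exposure of cells in 96-well plates to a single concentration of compound; below 10 was considered active.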 Values without a mark were called inactive. Calls of active or inactive are those of the source.

System: MDA-MB-468 breast
Test: NCI-60 one-dose screen, 48 h (100 = growth as untreated, 0 = no growth, -100 = all killed)
Settings: 10 µM unless noted

Row | SMILES | growth
1 | Cn1nc(C(F)(F)F)c(-c2ccc(Cl)c(C(F)(F)F)c2)c1-c1ccc(OCc2ccc(Cl)cc2)cc1O | -18.7% (active)
2 | N=C(N)c1ccc(-c2ccc(-c3ccccc3)s2)nc1 | 41.7%
3 | CCN1C(=O)N(CC)C2C1NN=c1s/c(=C\c3ccccc3F)c(=O)n12 (centres undefined) | 10.9%
4 | C=C1C(=O)O[C@H]2[C@H]1CC/C(Cn1cc(-c3ccsc3)nn1)=C\CC[C@@]1(C)O[C@@H]21 | -56.8% (active)
5 | O=C(NCCNc1nccc(-c2c(-c3cccc(O)c3)nc3sccn23)n1)Nc1cccc(C(F)(F)F)c1 | -40.6% (active)
6 | NCCCOc1cc2ccccc2cc1C(=O)Nc1ccc(Cl)cc1OC(=O)c1cc2ccccc2cc1OCCCN | -86% (active)
7 | Cc1ccc(C2CC(c3ccc(Nc4ccnc5cc(Cl)ccc45)cc3)=NN2C=O)cc1 (centres undefined) | 33%
8 | Cc1cc(Cl)nc(N(CCCNc2ccnc3cc(Cl)ccc23)Cc2ccccn2)n1 | 0.122% (active)
9 | CCn1cc(C(=O)NN=C2CCCCCC2)c(=O)c2ccc(C)nc21 | 85.9%
10 | O=C1OC2(c3ccccc31)c1ccccc1-c1ccccc12 | 40.2%
11 | O=C(c1cccc(N2CCOCC2)n1)c1c[nH]c2ccccc12 | 89.5%
12 | Cc1ccccc1Cn1cnc2ccc(-c3cc(NC(=O)c4ccc(NC5CCN(C)CC5)cc4)n[nH]3)cc21 | 94.5%
13 | CN[C@@]12CC3(C=CC(=O)C=C3)O[C@]1(Cc1ccc(OC)cc1)N(C)C(=O)N2 | 23.7%
14 | CCn1c(C)nc2cc(C(N)=O)ccc21 | 102%
